# Key:
# Assay in all cases: DAPPL (digital affinity profiling via proximity ligation, sequencing); 10 mM Tris-HCl pH 7.5, 50 mM NaCl, 1 mM DTT, 4% glycerol, room temperature, 30 min; GST-TFs on glutathione beads, 16-mer random dsDNA library, 0.1% formaldehyde crosslink after washing; high values mean tight binding
# [1] = target: T1, FEV (Homo sapiens, UniProt Q99581 1-238); conditions: protein: recombinant; tags: N-terminal GST; dsDNA, one strand shown
# T1 sequence: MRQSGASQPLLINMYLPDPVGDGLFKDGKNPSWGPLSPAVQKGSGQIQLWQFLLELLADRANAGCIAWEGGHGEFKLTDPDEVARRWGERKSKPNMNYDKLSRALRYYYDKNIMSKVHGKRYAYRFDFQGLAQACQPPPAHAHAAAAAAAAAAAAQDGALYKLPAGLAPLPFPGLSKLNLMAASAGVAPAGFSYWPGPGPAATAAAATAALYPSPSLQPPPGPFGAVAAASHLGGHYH
# How it was run: (§1)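 Binding signal is each hexamer's read frequency for a factor divided by its frequency in the tag-only sample. The factors were GST-fused human transcription factors from yeast, captured on glutathione beads, DNA-barcoded and pooled with that sample. Pools were incubated with 200 nmole of a random double-stranded 16-mer DNA library in Tris/NaCl/DTT/glycerol buffer at room temperature for 30 min, then washed, crosslinked with 0.1% formaldehyde, proximity-ligated with BsaI/T4 ligase (1 h, 37 °C), PCR-amplified and sequenced on an Illumina NextSeq500.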
# [2] = target: ETV5 (Homo sapiens, UniProt P41161 1-510); conditions: protein: recombinant; tags: N-terminal GST; dsDNA, one strand shown
# How it was run: as §1
# [3] = target: HSF1 (Homo sapiens, UniProt Q00613 1-529); conditions: protein: recombinant; tags: N-terminal GST; chain copies: 3; dsDNA, one strand shown
# How it was run: as §1
# [4] = target: T2, SPIC (Homo sapiens, UniProt Q8N5J4 1-248); conditions: protein: recombinant; tags: N-terminal GST; dsDNA, one strand shown
# T2 sequence: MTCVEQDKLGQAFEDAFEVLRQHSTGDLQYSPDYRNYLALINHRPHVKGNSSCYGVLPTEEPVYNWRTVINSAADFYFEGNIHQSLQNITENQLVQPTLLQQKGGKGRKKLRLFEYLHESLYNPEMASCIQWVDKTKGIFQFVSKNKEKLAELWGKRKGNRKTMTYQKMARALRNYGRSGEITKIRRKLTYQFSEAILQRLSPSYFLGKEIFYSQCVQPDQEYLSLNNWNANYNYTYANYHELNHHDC
# How it was run: as §1
# [5] = target: ELF4 (Homo sapiens, UniProt Q99607 1-663); conditions: protein: recombinant; tags: N-terminal GST; dsDNA, one strand shown
# How it was run: as §1
# [6] = target: T3, ELK4 (Homo sapiens, UniProt P28324-2 1-405); conditions: protein: recombinant; tags: N-terminal GST; dsDNA, one strand shown
# T3 sequence: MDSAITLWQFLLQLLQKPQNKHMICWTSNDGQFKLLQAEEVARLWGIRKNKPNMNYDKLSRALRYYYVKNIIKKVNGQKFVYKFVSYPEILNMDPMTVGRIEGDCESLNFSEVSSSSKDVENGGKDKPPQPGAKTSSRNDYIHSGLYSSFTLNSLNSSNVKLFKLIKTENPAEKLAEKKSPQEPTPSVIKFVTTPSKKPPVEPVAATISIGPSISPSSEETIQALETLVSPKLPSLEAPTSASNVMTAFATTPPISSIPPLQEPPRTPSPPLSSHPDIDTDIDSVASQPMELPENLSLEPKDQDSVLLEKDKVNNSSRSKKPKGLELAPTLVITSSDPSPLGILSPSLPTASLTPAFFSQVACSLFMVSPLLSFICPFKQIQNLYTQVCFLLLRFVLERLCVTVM
# How it was run: as §1
# [7] = target: T4, ETV2 (Homo sapiens, UniProt O00321 1-342); conditions: protein: recombinant; tags: N-terminal GST; dsDNA, one strand shown
# T4 sequence: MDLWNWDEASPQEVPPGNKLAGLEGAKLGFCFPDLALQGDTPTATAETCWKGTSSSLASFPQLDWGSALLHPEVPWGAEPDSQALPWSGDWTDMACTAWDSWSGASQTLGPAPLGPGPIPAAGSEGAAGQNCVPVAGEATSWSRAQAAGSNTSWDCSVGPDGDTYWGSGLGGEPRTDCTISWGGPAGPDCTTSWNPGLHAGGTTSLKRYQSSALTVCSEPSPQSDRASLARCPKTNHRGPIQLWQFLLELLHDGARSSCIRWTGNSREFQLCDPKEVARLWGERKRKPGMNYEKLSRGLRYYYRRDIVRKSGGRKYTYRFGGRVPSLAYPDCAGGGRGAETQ
# How it was run: as §1
# [8] = target: T5, ELF3 (Homo sapiens, UniProt P78545 1-371); conditions: protein: recombinant; tags: N-terminal GST; dsDNA, one strand shown
# T5 sequence: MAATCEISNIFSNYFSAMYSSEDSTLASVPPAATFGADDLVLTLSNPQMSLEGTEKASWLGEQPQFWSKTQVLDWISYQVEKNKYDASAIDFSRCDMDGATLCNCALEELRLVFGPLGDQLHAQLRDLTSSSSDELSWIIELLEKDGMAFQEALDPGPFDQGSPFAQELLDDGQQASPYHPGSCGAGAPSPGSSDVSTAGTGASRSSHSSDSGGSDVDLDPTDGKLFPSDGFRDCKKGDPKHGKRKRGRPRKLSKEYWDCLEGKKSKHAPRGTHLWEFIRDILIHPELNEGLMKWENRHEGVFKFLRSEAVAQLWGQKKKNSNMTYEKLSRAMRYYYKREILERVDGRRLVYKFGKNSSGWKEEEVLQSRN
# How it was run: as §1
# [9] = target: CRX (Homo sapiens, UniProt O43186 1-299); conditions: protein: recombinant; tags: N-terminal GST; dsDNA, one strand shown
# How it was run: as §1
# [10] = target: ETV1 (Homo sapiens, UniProt P50549 1-477); conditions: protein: recombinant; tags: N-terminal GST; dsDNA, one strand shown
# How it was run: as §1
# [11] = target: T6, ERF (Homo sapiens, UniProt P50548 1-548); conditions: protein: recombinant; tags: N-terminal GST; dsDNA, one strand shown
# T6 sequence: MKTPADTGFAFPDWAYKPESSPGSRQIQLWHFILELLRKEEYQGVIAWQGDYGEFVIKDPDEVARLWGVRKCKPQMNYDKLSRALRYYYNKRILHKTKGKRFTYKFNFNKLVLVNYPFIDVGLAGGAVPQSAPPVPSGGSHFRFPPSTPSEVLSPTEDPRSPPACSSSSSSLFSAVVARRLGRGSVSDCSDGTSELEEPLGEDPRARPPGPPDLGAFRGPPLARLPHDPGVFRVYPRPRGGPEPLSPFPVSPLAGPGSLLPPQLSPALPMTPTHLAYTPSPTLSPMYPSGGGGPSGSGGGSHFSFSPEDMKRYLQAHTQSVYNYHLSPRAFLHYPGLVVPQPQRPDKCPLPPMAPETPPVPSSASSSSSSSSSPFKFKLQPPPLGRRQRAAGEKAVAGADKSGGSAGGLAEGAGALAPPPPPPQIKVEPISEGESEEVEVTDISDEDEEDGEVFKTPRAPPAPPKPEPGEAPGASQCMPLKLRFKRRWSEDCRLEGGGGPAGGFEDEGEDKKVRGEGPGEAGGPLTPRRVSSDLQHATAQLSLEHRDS
# How it was run: as §1
# [12] = target: T7, ETV3L (Homo sapiens, UniProt Q6ZN32 1-361); conditions: protein: recombinant; tags: N-terminal GST; dsDNA, one strand shown
# T7 sequence: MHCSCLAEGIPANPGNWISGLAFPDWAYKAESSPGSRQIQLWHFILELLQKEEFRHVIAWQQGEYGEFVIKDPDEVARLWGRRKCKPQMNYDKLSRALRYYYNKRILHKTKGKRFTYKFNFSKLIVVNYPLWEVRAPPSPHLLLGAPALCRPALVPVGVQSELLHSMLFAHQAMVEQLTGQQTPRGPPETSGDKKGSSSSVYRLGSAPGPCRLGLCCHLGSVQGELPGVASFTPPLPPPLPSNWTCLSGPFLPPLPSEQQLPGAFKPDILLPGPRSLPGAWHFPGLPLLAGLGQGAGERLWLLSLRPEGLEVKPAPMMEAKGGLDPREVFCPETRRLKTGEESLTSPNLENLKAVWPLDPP
# How it was run: as §1
# [13] = target: T8, ETS2 (Homo sapiens, UniProt P15036 1-469); conditions: protein: recombinant; tags: N-terminal GST; dsDNA, one strand shown
# T8 sequence: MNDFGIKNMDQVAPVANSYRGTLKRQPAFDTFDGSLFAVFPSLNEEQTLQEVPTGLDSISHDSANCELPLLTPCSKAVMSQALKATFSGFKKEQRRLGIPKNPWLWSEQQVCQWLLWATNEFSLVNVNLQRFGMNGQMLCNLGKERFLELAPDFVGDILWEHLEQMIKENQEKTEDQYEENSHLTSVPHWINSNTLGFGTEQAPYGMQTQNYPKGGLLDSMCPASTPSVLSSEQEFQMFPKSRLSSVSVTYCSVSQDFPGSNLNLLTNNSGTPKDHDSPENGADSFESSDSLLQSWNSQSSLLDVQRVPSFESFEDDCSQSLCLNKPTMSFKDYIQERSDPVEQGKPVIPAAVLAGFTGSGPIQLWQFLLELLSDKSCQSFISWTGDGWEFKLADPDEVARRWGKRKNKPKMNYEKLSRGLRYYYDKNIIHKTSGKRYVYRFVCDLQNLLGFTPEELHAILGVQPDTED
# How it was run: as §1
# [14] = target: T9, SPDEF (Homo sapiens, UniProt O95238 1-335); conditions: protein: recombinant; tags: N-terminal GST; dsDNA, one strand shown
# T9 sequence: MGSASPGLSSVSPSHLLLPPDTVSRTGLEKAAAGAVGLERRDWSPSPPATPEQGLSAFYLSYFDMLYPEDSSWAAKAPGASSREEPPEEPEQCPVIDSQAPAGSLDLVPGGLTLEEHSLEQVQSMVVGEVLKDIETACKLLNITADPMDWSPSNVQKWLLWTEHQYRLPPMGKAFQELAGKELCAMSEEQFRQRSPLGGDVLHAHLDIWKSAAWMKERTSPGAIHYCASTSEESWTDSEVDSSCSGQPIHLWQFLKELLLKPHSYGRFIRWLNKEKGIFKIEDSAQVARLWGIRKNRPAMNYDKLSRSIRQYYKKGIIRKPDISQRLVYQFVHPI
# How it was run: as §1
# [15] = target: T10, ETV7 (Homo sapiens, UniProt Q9Y603 1-341); conditions: protein: recombinant; tags: N-terminal GST; dsDNA, one strand shown
# T10 sequence: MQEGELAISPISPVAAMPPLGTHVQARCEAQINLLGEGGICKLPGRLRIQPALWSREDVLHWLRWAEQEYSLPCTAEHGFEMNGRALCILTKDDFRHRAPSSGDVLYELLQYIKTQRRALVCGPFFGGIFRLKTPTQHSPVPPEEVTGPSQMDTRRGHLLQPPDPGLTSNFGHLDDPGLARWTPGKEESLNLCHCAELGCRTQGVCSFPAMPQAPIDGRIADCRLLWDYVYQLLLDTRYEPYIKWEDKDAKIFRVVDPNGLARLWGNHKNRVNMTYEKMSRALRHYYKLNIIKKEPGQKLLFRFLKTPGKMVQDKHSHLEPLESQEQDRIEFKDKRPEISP
# How it was run: as §1
# [16] = target: T11, ELF5 (Homo sapiens, UniProt Q9UKW6-2 1-255); conditions: protein: recombinant; tags: N-terminal GST; dsDNA, one strand shown
# T11 sequence: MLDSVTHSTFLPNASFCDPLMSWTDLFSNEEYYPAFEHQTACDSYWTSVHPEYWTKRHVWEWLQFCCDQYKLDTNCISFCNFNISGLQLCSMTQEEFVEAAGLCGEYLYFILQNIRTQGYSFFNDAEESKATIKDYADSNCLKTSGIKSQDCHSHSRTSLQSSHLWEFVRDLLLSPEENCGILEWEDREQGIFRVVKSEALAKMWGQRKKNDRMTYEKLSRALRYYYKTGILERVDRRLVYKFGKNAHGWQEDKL
# How it was run: as §1
# [17] = target: T12, ETV3 (Homo sapiens, UniProt P41162-2 1-143); conditions: protein: recombinant; tags: N-terminal GST; dsDNA, one strand shown
# T12 sequence: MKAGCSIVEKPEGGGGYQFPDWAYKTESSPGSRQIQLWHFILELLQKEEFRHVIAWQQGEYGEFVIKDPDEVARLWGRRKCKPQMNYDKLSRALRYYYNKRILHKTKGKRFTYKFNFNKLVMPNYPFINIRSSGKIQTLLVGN
# How it was run: as §1
# [18] = target: ETV6 (Homo sapiens, UniProt P41212 1-452); conditions: protein: recombinant; tags: N-terminal GST; dsDNA, one strand shown
# How it was run: as §1
# Sequence of ETV6 (P41212 whole entry): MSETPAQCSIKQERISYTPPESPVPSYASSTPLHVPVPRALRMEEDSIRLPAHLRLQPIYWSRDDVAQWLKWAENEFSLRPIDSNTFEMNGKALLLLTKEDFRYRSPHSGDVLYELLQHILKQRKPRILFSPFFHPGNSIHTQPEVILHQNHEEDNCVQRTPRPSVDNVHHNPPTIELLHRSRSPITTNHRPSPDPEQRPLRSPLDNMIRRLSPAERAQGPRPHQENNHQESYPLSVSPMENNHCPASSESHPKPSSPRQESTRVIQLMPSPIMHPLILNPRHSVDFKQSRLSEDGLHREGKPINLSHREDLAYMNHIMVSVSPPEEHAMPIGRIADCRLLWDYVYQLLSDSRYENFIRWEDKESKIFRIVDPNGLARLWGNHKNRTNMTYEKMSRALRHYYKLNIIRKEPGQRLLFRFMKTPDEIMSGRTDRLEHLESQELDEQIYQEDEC
# Sequence of ETV5 (P41161 whole entry): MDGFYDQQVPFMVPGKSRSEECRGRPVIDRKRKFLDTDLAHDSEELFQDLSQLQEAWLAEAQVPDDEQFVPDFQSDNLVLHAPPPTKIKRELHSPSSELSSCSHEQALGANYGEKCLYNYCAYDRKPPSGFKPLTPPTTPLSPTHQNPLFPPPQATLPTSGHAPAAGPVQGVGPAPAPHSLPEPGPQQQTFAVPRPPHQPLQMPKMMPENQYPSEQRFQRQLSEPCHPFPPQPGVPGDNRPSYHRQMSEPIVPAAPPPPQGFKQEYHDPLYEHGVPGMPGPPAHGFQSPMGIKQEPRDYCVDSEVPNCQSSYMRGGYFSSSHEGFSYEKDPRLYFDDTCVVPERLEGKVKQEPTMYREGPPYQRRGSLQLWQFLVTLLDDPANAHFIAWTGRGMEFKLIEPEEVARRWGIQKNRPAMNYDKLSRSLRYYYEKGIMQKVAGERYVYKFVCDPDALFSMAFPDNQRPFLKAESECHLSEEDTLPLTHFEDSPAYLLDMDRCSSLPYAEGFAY
# Sequence of ELF4 (Q99607 whole entry): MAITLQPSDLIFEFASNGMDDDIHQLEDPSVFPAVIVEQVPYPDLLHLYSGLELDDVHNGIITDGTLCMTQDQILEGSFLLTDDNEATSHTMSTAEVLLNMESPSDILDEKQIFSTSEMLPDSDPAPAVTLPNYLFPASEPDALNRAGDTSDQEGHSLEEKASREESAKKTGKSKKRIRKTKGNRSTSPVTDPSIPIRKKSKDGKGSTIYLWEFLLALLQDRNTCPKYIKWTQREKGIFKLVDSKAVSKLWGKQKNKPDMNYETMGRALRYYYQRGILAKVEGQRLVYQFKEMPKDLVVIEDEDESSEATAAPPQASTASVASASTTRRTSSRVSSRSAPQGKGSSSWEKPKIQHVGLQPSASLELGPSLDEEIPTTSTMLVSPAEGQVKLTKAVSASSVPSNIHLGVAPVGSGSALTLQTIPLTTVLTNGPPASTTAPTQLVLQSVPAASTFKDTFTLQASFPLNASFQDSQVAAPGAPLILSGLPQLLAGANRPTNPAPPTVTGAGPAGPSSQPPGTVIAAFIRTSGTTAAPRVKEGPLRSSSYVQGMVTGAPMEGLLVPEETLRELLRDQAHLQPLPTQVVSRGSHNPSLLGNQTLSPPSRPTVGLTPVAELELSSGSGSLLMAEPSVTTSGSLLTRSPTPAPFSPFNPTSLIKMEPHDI
# Sequence of ETV1 (P50549 whole entry): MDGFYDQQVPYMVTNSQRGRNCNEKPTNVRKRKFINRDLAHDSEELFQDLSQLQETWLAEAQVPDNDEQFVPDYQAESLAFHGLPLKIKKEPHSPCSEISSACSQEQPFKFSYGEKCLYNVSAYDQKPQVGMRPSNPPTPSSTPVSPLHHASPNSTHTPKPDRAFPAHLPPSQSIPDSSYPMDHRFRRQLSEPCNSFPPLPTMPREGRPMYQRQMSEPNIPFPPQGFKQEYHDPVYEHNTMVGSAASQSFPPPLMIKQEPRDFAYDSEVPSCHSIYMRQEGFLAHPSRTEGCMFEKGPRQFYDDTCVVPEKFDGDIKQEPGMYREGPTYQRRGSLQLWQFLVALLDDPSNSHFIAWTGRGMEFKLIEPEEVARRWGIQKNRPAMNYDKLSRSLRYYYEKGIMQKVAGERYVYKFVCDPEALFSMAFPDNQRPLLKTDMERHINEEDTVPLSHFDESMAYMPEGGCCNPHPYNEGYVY
# Sequence of CRX (O43186 whole entry): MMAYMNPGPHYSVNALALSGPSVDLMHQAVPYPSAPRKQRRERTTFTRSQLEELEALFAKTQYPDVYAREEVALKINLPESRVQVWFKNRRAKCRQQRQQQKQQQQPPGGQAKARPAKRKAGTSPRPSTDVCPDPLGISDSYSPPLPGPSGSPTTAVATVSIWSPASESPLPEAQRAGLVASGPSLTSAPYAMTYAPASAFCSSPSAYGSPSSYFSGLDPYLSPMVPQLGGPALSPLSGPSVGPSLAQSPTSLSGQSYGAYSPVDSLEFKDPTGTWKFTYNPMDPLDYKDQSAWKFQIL
# Sequence of HSF1 (Q00613 whole entry): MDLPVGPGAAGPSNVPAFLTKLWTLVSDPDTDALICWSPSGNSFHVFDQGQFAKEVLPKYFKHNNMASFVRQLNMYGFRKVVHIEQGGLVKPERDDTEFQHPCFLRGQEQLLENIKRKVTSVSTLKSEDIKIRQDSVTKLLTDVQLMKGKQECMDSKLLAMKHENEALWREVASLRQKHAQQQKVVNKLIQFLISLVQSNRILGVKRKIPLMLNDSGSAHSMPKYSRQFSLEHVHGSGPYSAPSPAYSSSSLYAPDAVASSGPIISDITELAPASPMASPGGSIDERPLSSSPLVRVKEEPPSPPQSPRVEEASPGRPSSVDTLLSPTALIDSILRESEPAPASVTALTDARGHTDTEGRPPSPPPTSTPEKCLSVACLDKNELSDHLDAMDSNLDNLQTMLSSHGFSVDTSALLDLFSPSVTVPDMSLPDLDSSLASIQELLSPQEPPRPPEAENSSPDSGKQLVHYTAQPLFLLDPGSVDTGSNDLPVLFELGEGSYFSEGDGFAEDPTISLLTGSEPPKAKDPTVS
sequence,measurement,setting,value
TACGAT,binding signal,[1],"1.13 fold enrichment (6-mer frequency, TF over GST control)"
same,binding signal,[2],"1.12 fold enrichment (6-mer frequency, TF over GST control)"
same,binding signal,[3],"1.13 fold enrichment (6-mer frequency, TF over GST control)"
same,binding signal,[4],"1.05 fold enrichment (6-mer frequency, TF over GST control)"
same,binding signal,[5],"1.11 fold enrichment (6-mer frequency, TF over GST control)"
same,binding signal,[6],"1.14 fold enrichment (6-mer frequency, TF over GST control)"
same,binding signal,[7],"1.12 fold enrichment (6-mer frequency, TF over GST control)"
same,binding signal,[8],"1.11 fold enrichment (6-mer frequency, TF over GST control)"
same,binding signal,[9],"1.37 fold enrichment (6-mer frequency, TF over GST control)"
same,binding signal,[10],"1.07 fold enrichment (6-mer frequency, TF over GST control)"
same,binding signal,[11],"1.07 fold enrichment (6-mer frequency, TF over GST control)"
same,binding signal,[12],"1.13 fold enrichment (6-mer frequency, TF over GST control)"
same,binding signal,[13],"1.15 fold enrichment (6-mer frequency, TF over GST control)"
same,binding signal,[14],"1.11 fold enrichment (6-mer frequency, TF over GST control)"
same,binding signal,[15],"1.07 fold enrichment (6-mer frequency, TF over GST control)"
same,binding signal,[16],"1.03 fold enrichment (6-mer frequency, TF over GST control)"
same,binding signal,[17],"1 fold enrichment (6-mer frequency, TF over GST control)"
same,binding signal,[18],"1.03 fold enrichment (6-mer frequency, TF over GST control)"

# Source: publication PMC7862700, “An all-to-all approach to the identification of sequence-specific readers for epigenetic DNA modifications on cytosine”
